The results in this text go back to PubChem BioAssay (EPA / NIEHS).

Several values for one entry are separate records, joined by “and”; a condition that tells them apart may be missing. Equal values may be shown once. Records with an inconclusive call do not appear. A structure can be active in one record and inactive in another. Activity calls are given as the source filed them. The calls were made as follows, unless noted: active = hit-call score of the fitted dose curve at least 0.9, where 1 is the maximum; inactive = score below 0.9.

The target in assay [1] is Estrogen-related receptor gamma (Homo sapiens) (UniProt P62508). Kind of assay: ATG_ERRg_TRANS: Attagene TRANS-FACTORIAL HepG2 Assay for human Estrogen-Related Receptor gamma (ERRg) (AID 2282977; active = hit-call score of the fitted dose curve at least 0.9, where 1 is the maximum;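 also: hits increase reporter signal over DMSO so potencies reflect activators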). The following applies: HepG2 Attagene TRANS reporter, ERRg transactivation. In a few lines: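 Exogenous NR-Gal4 chimera activity was assessed in HepG2 cells bearing transfected GAL4-UAS reporters. After 24 h dosing, total RNA underwent RT-PCR, fluorescent primer extension and HpaI digestion before capillary electrophoresis, with gain of signal scored against DMSO.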

The target in assay [2] is Glucocorticoid receptor (Homo sapiens) (UniProt P04150). As to the kind of experiment: ATG_GR_TRANS: Attagene TRANS-FACTORIAL HepG2 Assay for human Glucocorticoid Receptor (GR) (AID 2282978; active = hit-call score of the fitted dose curve at least 0.9, where 1 is the maximum;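 also: activators score as hits since higher reporter transcript over DMSO is fitted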). The following applies: HepG2 Attagene TRANS GR reporter, mRNA transcription. Summed up: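 Multiplexed TRANS reporter system, HepG2; 24 h exposure; RNA → oligo(dT) RT → reporter-specific PCR → 6-FAM primer extension → HpaI cut → CE fluorescence. Gain-of-signal vs DMSO.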

The target in assay [3] is Oxysterols receptor LXR-beta (Homo sapiens) (UniProt P55055). Kind of assay: ATG_LXRb_TRANS: Attagene TRANS-FACTORIAL HepG2 Assay for human Liver X Receptor beta (LXRb) (AID 2282981; active = hit-call score of the fitted dose curve at least 0.9, where 1 is the maximum). The following applies: HepG2 Attagene TRANS GAL4-LXRb reporter, mRNA. In a few lines: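 After 24 h of chemical treatment, transfected HepG2 cells yield total RNA; reporter cDNA is PCR-amplified, FAM-labelled, HpaI-cut and run on capillary electrophoresis. Signal reflects chimeric LXRb-Gal4 activity on GAL4-UAS reporters.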

For assay [4], the target named is Hepatocyte nuclear factor 4-alpha (Homo sapiens) (UniProt P41235). Kind of assay: ATG_HNF4a_TRANS: Attagene TRANS-FACTORIAL HepG2 Assay for human Hepatocyte Nuclear Factor 4 alpha (HNF4a) (AID 2282982; active = hit-call score of the fitted dose curve at least 0.9, where 1 is the maximum). The following applies: HepG2 HNF4a transactivation reporter, mRNA readout. In a few lines:
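Multiplexed reporter assay: transfected HepG2, 24 h exposure, total RNA → oligo(dT) RT → PCR → 6-FAM extension → HpaI digest → CE fluorescence. DMSO = negative control.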

The nature of assay [5]: ATG_M_06_TRANS: Attagene TRANS-FACTORIAL HepG2 Assay for M06 Transcription Factor (Internal Marker) (AID 2282983; active = hit-call score of the fitted dose curve at least 0.9, where 1 is the maximum;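 also: reporter transcript level by RT-PCR then capillary electrophoresis fluorescence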). The following applies: HepG2 Attagene TRANS M06 internal marker reporter. In a few lines: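 Multi-reporter-transfected HepG2, 24 h treatment; reporter transcripts quantified via RT-PCR, primer-extension labelling and CE. DMSO-normalized gain-of-signal fit.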

In assay [6] the target is Transcriptional activator Myb (Homo sapiens) (UniProt P10242). As to the kind of experiment: ATG_Myb_CIS: Attagene CIS-FACTORIAL HepG2 Assay for human Myeloblastosis (Myb) Proto-Oncogene Transcription Factor (AID 2282986). The following applies: HepG2 Attagene CIS-FACTORIAL Myb reporter transcription; actives raise or lower the signal. Summed up:
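Endogenous transcription factor activity at a Myb-responsive cis element is reported in human liver HepG2 cells after 24 h chemical treatment. Reporter mRNA is detected by RT-PCR and capillary electrophoresis fluorescence, with DMSO as baseline.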

Assay [7] deals with Nuclear respiratory factor 1 (Homo sapiens) (UniProt Q16656). Kind of assay: ATG_NRF1_CIS: Attagene CIS-FACTORIAL HepG2 Assay for human Nuclear Respiratory Factor 1 (NRF1) Orphan Gene (AID 2282987). The following applies: HepG2 NRF1 cis-element reporter, Attagene multiplex; actives raise or lower the signal. In a few lines:
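Human hepatoma HepG2 cells carrying transfected promoter-regulated reporter units were incubated with test chemicals for 24 h. Reporter transcripts were measured by RT-PCR plus capillary electrophoresis, and endpoints derived by bidirectional fitting with DMSO as baseline.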

A short description of assay [8]: ATG_NFI_CIS: Attagene CIS-FACTORIAL HepG2 Assay for human Nuclear Factor I (NFI) (AID 2282989). The following applies: HepG2 cis-regulatory reporter, NFI response element transcription; actives raise or lower the signal. Summed up: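 Transient MRTU transfection of HepG2 → 24 h chemical dosing → total RNA, oligo(dT) RT → PCR, 6-FAM primer extension, HpaI cut → capillary electrophoresis. Endpoint fitted bidirectionally relative to DMSO.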

Assay [9] is described as follows: ATG_NF_kB_CIS: Attagene CIS-FACTORIAL HepG2 Assay for human Nuclear Factor Kappa B (NF-kB) (AID 2282991). The following applies: HepG2 Attagene cis-factorial NF-kB reporter mRNA; actives raise or lower the signal. In a few lines: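 Multiplexed cis-reporter assay in transiently transfected HepG2. 24 h treatment; RNA isolated, RT-PCR, labelled fragments resolved by CE. DMSO baseline.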

Assay [10] can be described thus: ATG_NRF2_ARE_CIS: Attagene CIS-FACTORIAL HepG2 Assay for human Nuclear Factor Erythroid 2 Related Factor 2 (NFR2) response to Antioxidant Response Elements (ARE) (AID 2282992).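 As to AC50: reporter mRNA level measured by RT-PCR and capillary electrophoresis fluorescence.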 The following applies: HepG2 Attagene ARE/NRF2 reporter, transcription factor activity; actives raise or lower the signal. In a few lines:
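Endogenous transcription factor activity in human liver HepG2 cells is tracked via a cis-element-driven reporter within a multiplexed set. mRNA induction is read by RT-PCR and capillary electrophoresis after 24 h, with DMSO as baseline.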

Assay [11] is described as follows: ATG_Oct_MLP_CIS: Attagene CIS-FACTORIAL HepG2 Assay for human Octamer-Binding Transcription Factor (Oct) (AID 2282993). The following applies: HepG2 Attagene cis-factorial Oct reporter, mRNA; actives raise or lower the signal. In a few lines: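 Transient MRTU transfection of HepG2 → 24 h compound treatment → RNA isolation, reverse transcription, PCR → 6-FAM primer extension, HpaI digest → capillary electrophoresis. Activity fitted both directions against DMSO.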

Assay [12] addresses Oxysterols receptor LXR-alpha (Homo sapiens) (UniProt Q13133). As to the kind of experiment: ATG_LXRa_TRANS: Attagene TRANS-FACTORIAL HepG2 Assay for human Liver X Receptor alpha (LXRa) (AID 2282980; active = hit-call score of the fitted dose curve at least 0.9, where 1 is the maximum). The following applies: HepG2 Attagene TRANS reporter, LXRa transactivation. In a few lines:
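In this multiplexed TRANS system, compounds act on HepG2 cells carrying GAL4-UAS reporter units and a receptor-GAL4 fusion for 24 h. Induced reporter RNA is amplified, fluorescently labelled and sized by capillary electrophoresis, with DMSO as baseline.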

Assay [13] is described as follows: ATG_M_32_TRANS: Attagene TRANS-FACTORIAL HepG2 Assay for M32 Transcription Factor (Internal Marker) (AID 2282984; active = hit-call score of the fitted dose curve at least 0.9, where 1 is the maximum;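 also: transcript level of a background control reporter unit measured by RT-PCR and capillary electrophoresis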). The following applies: HepG2 Attagene TRANS M32 internal marker reporter. Summed up: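 Cell-based TRANS-format assay in HepG2: exogenous chimeric GAL4 reporter units transiently expressed, compounds applied 24 h. Reporter mRNA detected by RT-PCR plus capillary electrophoresis; this readout is an internal background marker.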

The target in assay [14] is Nuclear receptor subfamily 4 group A member 2 (Homo sapiens) (UniProt P43354). Kind of assay: ATG_NURR1_TRANS: Attagene TRANS-FACTORIAL HepG2 Assay for human Nuclear Receptor Related Protein 1 (NURR1) (AID 2282985; active = hit-call score of the fitted dose curve at least 0.9, where 1 is the maximum). The following applies: HepG2 Attagene TRANS reporter, mRNA readout. Summed up:
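Measures transcriptional activation by an exogenous NR-Gal4 chimera in transfected HepG2 liver cells. After 24 h, reporter RNA is reverse-transcribed, amplified and resolved by capillary electrophoresis; DMSO defines baseline.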

Assay [15] concerns the target Myc proto-oncogene protein (Homo sapiens) (UniProt P01106). As to the kind of experiment: ATG_Myc_CIS: Attagene CIS-FACTORIAL HepG2 Assay for human Myelocytomatosis (Myc) Proto-Oncogene Transcription Factor (AID 2282990). The following applies: HepG2, Attagene cis-reporter transcription factor activity; actives raise or lower the signal. In a few lines: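 HepG2, transient MRTU transfection (cis promoters, endogenous TFs); 24 h dosing; TriZol RNA → oligo(dT) RT → PCR → 6-FAM primer extension → HpaI cut → CE. Bidirectional fit vs DMSO.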

The target in assay [16] is Cellular tumor antigen p53 (Homo sapiens) (UniProt P04637). As to the kind of experiment: ATG_p53_CIS: Attagene CIS-FACTORIAL HepG2 Assay for human p53 Transcription Factor (AID 2282994). The following applies: HepG2 p53 cis-element reporter, Attagene mRNA; actives raise or lower the signal. Summed up: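 Steps: transfect HepG2 with multiplexed cis reporter constructs; dose chemicals 24 h; extract RNA, reverse-transcribe, PCR-amplify reporter sequences; FAM-label, HpaI-digest, resolve fragments by CE. Activity fitted both directions relative to DMSO.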

Assay [17] in a line: BSK_3C_TissueFactor: BioMAP Diversity Plus: 3C Assay for Tissue Factor Biomarker Activity (AID 2282997). The following applies: BioMAP 3C HUVEC, tissue factor biomarker readout; actives raise or lower the signal. Summed up: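 In this endothelial system, HUVEC are treated for 24 h and Tissue Factor is assessed by ELISA, normalised to DMSO.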
Assay [18] is described as follows: BSK_3C_uPAR: BioMAP Diversity Plus: 3C Assay for Urokinase-type plasminogen activator receptor (uPAR) Biomarker Activity (AID 2282998). The following applies: BioMAP 3C HUVEC, uPAR biomarker ELISA; actives raise or lower the signal. In a few lines: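 ELISA readout of uPAR on human vascular endothelium (umbilical vein primary cells), taken 24 h after chemical dosing. Increases and decreases are both fitted relative to DMSO vehicle.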
On the technique in general: ELISA stands for enzyme-linked immunosorbent assay.

The nature of assay [19]: BSK_3C_VCAM1: BioMAP Diversity Plus: 3C Assay for Vascular cell adhesion molecule 1 (VCAM1) Biomarker Activity (AID 2282999). The following applies: BioMAP 3C HUVEC, VCAM1 ELISA, cytokine-stimulated; actives raise or lower the signal. Summed up: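 Activity fitted in both directions relative to DMSO, with ELISA measurement of the surface marker on primary HUVEC (3C) at 24 h post-treatment; parallel SRB staining (0.1% SRB, TCA-fixed, 560 nm) flagged overt cytotoxicity.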

Assay [20] has as its target Bile acid receptor (Homo sapiens) (UniProt Q96RI1). Kind of assay: ATG_FXR_TRANS: Attagene TRANS-FACTORIAL HepG2 Assay for Farnesoid X Receptor (FXR) (AID 2282979; active = hit-call score of the fitted dose curve at least 0.9, where 1 is the maximum;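 also: hits raise reporter mRNA above DMSO so AC50 marks FXR activation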). The following applies: HepG2 Attagene TRANS FXR-GAL4 reporter transcription. Summed up: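 After 24 h chemical treatment of transfected HepG2 cells, GAL4-UAS reporter transcripts driven by an exogenous FXR-GAL4 fusion were measured by RT-PCR and capillary electrophoresis. Increases over DMSO were fitted.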

Sequence of Nuclear respiratory factor 1 (Homo sapiens) (Q16656 whole entry, looked up): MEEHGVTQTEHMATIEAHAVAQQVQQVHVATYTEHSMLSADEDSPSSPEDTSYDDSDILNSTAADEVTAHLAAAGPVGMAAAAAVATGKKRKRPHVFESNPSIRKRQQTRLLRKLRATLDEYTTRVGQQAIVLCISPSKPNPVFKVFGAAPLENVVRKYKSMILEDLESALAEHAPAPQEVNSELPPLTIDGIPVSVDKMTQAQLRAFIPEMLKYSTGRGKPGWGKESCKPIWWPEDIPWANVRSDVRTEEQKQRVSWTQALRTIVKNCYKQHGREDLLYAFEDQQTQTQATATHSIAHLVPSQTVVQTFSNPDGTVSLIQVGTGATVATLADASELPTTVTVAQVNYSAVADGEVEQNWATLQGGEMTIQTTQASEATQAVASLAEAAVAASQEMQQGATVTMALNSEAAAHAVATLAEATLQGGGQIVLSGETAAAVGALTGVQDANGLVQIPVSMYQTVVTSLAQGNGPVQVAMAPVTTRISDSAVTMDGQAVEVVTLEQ
Sequence of Cellular tumor antigen p53 (Homo sapiens) (P04637 whole entry, looked up, the tested form may be a part): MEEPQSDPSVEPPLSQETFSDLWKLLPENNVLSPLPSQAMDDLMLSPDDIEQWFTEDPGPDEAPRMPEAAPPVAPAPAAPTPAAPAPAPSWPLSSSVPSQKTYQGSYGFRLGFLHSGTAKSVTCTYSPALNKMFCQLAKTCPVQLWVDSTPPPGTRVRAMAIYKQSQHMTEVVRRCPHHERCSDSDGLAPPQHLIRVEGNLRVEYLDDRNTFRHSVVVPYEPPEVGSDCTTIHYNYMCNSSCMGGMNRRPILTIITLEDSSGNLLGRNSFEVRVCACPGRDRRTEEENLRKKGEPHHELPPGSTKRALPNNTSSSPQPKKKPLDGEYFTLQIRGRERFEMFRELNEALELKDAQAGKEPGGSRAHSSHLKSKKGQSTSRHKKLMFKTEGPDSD
Sequence of Nuclear receptor subfamily 4 group A member 2 (Homo sapiens) (P43354 whole entry, looked up, the tested form may be a part): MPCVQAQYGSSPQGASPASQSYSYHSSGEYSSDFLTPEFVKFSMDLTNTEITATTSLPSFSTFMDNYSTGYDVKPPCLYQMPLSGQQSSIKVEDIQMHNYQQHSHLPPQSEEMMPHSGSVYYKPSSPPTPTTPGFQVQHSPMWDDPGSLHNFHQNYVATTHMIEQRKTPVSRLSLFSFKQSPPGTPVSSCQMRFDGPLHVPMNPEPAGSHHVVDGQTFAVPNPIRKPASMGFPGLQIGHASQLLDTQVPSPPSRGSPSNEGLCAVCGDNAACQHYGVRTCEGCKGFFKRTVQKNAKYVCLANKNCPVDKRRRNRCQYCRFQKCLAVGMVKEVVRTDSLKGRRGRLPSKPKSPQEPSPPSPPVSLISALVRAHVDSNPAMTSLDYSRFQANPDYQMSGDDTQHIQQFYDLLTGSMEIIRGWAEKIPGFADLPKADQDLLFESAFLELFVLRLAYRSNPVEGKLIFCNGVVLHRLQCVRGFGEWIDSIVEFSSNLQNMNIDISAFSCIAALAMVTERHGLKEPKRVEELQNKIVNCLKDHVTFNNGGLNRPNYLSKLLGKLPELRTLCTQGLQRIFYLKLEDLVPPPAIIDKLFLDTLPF
Sequence of Myc proto-oncogene protein (Homo sapiens) (P01106 whole entry, looked up): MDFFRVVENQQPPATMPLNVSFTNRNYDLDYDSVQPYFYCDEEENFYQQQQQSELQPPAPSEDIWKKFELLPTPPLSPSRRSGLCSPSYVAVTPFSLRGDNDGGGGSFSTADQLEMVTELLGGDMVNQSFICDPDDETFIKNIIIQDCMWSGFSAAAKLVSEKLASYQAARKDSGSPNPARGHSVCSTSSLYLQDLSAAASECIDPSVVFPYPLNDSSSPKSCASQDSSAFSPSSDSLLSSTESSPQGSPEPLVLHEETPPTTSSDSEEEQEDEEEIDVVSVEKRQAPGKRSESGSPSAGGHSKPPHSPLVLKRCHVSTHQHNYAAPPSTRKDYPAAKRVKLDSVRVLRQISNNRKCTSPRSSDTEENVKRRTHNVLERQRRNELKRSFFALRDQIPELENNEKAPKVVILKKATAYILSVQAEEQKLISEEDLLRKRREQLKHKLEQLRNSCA
Sequence of Oxysterols receptor LXR-alpha (Homo sapiens) (Q13133 whole entry, looked up, the tested form may be a part): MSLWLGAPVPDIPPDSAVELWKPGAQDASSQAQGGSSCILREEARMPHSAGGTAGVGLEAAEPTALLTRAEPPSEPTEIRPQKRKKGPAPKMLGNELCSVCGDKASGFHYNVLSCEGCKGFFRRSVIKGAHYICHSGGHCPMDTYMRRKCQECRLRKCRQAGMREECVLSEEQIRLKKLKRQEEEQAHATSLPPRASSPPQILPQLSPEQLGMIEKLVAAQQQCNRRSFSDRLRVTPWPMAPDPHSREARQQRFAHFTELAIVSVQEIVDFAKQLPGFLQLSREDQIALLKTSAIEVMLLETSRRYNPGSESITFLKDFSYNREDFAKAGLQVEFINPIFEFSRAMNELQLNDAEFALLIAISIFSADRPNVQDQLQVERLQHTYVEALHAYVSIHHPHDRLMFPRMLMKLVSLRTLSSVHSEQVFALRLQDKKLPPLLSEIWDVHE
Sequence of Hepatocyte nuclear factor 4-alpha (Homo sapiens) (P41235 whole entry, looked up): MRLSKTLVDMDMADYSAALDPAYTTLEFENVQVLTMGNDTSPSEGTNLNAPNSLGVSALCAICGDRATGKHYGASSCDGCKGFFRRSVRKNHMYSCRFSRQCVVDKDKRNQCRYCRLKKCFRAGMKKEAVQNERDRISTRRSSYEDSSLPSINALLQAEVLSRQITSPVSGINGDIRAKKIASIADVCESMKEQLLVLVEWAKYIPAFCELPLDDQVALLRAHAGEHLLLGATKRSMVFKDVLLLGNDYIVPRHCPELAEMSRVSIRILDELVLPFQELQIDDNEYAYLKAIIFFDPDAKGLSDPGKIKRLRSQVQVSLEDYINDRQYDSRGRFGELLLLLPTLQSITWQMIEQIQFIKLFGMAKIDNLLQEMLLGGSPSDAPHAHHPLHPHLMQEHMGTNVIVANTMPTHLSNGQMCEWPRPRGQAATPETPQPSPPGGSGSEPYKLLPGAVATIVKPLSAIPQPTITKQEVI
Sequence of Oxysterols receptor LXR-beta (Homo sapiens) (P55055 whole entry, looked up, the tested form may be a part): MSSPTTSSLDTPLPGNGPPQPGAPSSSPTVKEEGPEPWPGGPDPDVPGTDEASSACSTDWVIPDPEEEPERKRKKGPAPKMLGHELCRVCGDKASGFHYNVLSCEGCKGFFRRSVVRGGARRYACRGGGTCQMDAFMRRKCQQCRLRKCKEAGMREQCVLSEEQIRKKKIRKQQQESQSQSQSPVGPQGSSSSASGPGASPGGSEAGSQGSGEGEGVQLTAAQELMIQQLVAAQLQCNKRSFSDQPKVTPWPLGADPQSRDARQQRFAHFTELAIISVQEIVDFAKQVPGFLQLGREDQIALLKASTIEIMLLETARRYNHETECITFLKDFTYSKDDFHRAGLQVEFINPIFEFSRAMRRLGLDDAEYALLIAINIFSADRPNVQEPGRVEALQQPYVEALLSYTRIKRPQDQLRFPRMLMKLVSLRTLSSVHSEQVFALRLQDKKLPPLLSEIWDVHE
Sequence of Transcriptional activator Myb (Homo sapiens) (P10242 whole entry, looked up): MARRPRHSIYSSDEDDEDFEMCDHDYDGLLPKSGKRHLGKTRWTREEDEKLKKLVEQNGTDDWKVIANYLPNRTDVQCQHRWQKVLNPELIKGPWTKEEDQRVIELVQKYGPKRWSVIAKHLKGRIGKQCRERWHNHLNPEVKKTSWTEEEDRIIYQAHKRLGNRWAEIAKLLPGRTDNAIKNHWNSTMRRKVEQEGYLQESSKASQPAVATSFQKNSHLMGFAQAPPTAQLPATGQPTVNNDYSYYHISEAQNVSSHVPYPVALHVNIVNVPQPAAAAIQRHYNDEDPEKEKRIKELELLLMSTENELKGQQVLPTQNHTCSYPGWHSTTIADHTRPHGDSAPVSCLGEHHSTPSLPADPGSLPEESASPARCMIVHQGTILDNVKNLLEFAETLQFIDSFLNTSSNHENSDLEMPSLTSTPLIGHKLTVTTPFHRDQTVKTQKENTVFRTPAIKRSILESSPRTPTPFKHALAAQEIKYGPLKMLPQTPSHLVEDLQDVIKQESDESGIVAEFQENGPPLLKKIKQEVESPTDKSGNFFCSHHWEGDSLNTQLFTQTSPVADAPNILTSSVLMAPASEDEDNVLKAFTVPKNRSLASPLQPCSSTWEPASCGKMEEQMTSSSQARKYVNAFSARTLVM
Sequence of Glucocorticoid receptor (Homo sapiens) (P04150 whole entry, looked up): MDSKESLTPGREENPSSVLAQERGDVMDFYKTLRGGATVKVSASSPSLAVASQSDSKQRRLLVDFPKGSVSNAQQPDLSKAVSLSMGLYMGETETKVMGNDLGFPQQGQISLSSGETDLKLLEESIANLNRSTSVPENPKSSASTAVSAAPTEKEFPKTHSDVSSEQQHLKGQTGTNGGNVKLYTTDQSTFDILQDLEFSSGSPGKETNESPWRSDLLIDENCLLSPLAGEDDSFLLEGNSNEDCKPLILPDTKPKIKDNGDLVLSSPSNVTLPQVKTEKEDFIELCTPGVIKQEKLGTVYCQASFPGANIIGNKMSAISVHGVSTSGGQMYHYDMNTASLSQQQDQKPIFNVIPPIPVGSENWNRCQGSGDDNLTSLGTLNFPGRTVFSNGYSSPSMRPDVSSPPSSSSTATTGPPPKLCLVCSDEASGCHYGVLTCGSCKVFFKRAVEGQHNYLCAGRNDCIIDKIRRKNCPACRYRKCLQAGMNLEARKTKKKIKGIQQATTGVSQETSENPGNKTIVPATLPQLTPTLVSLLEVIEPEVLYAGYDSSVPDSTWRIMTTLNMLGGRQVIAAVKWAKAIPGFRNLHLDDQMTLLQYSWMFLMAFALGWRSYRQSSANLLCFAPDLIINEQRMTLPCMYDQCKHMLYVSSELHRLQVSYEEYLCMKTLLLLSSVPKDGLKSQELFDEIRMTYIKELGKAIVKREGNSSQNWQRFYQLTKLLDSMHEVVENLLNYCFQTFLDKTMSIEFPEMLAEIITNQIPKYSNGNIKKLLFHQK

Turning to `CCCCC1CCCCC(=O)O1` (stereo not drawn), the compound was called inactive in [1], in assay [2], in [3], in assay [4], in [5] and in [6]. Besides, the compound was classed as inactive in assay [7], in assay [8], in [9], in assay [10] and in [11].

Consider `C=COCC1CCC(COC=C)CC1` (stereo not drawn), for which the outcome in assay [1], in assay [2], in assay [12], in [13], in [14] and in assay [6] was inactive. In addition, the result in assay [7] and in assay [11] was inactive. For the same compound, in assay [10], the concentration at half-maximal activity (AC50) was 179 µM (active).

With `Nc1ccc(O)c(N)c1`, the call in [1], in assay [12], in [3], in assay [13], in assay [14] and in assay [6] was inactive. In addition, the result in [7], in [8], in [15] and in assay [11] was inactive. For the same compound, in [10], the AC50 is 43.9 µM (active).

Regarding `C[C@]12CC[C@@H]3c4ccc(O)cc4CC[C@H]3[C@@H]1CC[C@@H]2O`, the outcome in assay [1], in assay [2], in assay [12], in [3], in assay [4] and in assay [13] was inactive. In addition, the outcome in assay [14], in assay [6], in assay [7], in assay [15], in [10] and in assay [16] was inactive. Moreover, the result in assay [19] was inactive. In addition, the AC50 is 19.8 µM (active) and 21.3 µM (active) and 12.8 µM (active) in [16]; 20 µM (active) in assay [17]; 11.9 µM (active) in assay [18].

Regarding `C=C1CC/C=C(\C)CC[C@@H]2[C@@H]1CC2(C)C`, the compound was classed as inactive in assay [1], in [20], in [5], in assay [13], in assay [14] and in [6]. The compound was classed as inactive in [7], in assay [8], in assay [15], in assay [9], in assay [11] and in [16]. In addition, the AC50 was 100 µM (active) in assay [10], 16.8 µM (active) in [17], 33.9 µM (active) in [18] and 30.1 µM (active) in assay [19].

One may read the AC50 as the concentration giving half of the maximal activity seen.
